# Data taken from PubChem BioAssay (NCI).
# About 83,000 compounds went through this panel and 20% of them were active in at least one assay; those are over-represented in the sample as a whole.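 For each line, cells grew in 96-well plates with the test compound present at a single concentration for 48 hours.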 Values without a mark were called inactive. Activity calls are given as the source filed them. The calls were made as follows: active = growth percent below 10; inactive = the rest.
# Columns and labels:
# Assay in all cases: NCI-60 one-dose screen, 48 h (100 = growth as untreated, 0 = no growth, -100 = all killed)
# Details in all cases: 10 µM unless noted
# RPMI-8226 leukemia = tested on: RPMI-8226 leukemia
# OVCAR-8 ovarian = tested on: OVCAR-8 ovarian
# OVCAR-5 ovarian = tested on: OVCAR-5 ovarian
# OVCAR-4 ovarian = tested on: OVCAR-4 ovarian
# SK-OV-3 ovarian = tested on: SK-OV-3 ovarian
# IGROV1 ovarian = tested on: IGROV1 ovarian
# HS 578T breast = tested on: HS 578T breast
# NCI/ADR-RES ovarian = tested on: NCI/ADR-RES ovarian
# T-47D breast = tested on: T-47D breast
# BT-549 breast = tested on: BT-549 breast
# MDA-MB-435 melanoma = tested on: MDA-MB-435 melanoma
# SW-620 colon = tested on: SW-620 colon
# MCF7 breast = tested on: MCF7 breast
# HCT-116 colon = tested on: HCT-116 colon
# HCC-2998 colon = tested on: HCC-2998 colon
# KM12 colon = tested on: KM12 colon
# SR leukemia = tested on: SR leukemia
# OVCAR-3 ovarian = tested on: OVCAR-3 ovarian
Compound,growth (RPMI-8226 leukemia),growth (OVCAR-8 ovarian),growth (OVCAR-5 ovarian),growth (OVCAR-4 ovarian),growth (SK-OV-3 ovarian),growth (IGROV1 ovarian),growth (HS 578T breast),growth (NCI/ADR-RES ovarian),growth (T-47D breast),growth (BT-549 breast),growth (MDA-MB-435 melanoma),growth (SW-620 colon),growth (MCF7 breast),growth (HCT-116 colon),growth (HCC-2998 colon),growth (KM12 colon),growth (SR leukemia),growth (OVCAR-3 ovarian)
Cc1cc(-c2ccc(Cl)cc2)n(Cc2nnc(SCC(=O)Nc3ccc(S(N)(=O)=O)cc3)n2C2CCCCC2)n1,102%,99.2%,107%,109%,106%,104%,100%,106%,108%,124%,109%,107%,91%,107%,110%,108%,–,–
N/C(=N\C(N)=N\c1nc2ccccc2s1)c1ccc2ccccc2c1,–,84.8%,102%,85%,116%,55.3%,90.9%,30.3%,79.2%,–,88.9%,110%,79.3%,63.5%,116%,59.5%,-17.6% (active),109%
CCCCCc1ccc(S(=O)(=O)Nc2cc(-c3csc(NC(=O)CN4CCN(C)CC4)n3)ccc2OC)cc1,–,50.8%,62.4%,41.8%,73.4%,14.2%,-30.3% (active),41.9%,-24.3% (active),87.7%,-84.1% (active),-26.9% (active),-63.8% (active),-70.8% (active),-50.2% (active),25.8%,-20.3% (active),-19.4% (active)
O=C(CCn1cc[n+](CC(=O)c2ccc(-c3ccccc3)cc2)c1)Nc1cccc2cccnc12,–,82.4%,–,24.6%,74.6%,36.4%,71.3%,99.7%,42.4%,57.2%,87.2%,85.8%,58%,84.5%,68.4%,42.9%,79.8%,51.9%
C[C@@H](Nc1ncnc2ccc(-c3cnc(Cl)c(NS(C)(=O)=O)c3)cc12)c1ccccc1,–,75.9%,38.4%,58.3%,55.6%,3.14% (active),27.1%,85%,9.4% (active),–,60.9%,67.7%,21.3%,61%,70.6%,89.3%,47.6%,44.6%
